Data as given in PubChem BioAssay (EPA / NIEHS).
Results filed as inconclusive are left out. Activity calls are given as the source filed them. The calls were made as follows, unless noted: active = hit-call score of the fitted dose curve at least 0.9, where 1 is the maximum; inactive = score below 0.9.

Key:
[1] = CCTE_Harrill_HTTr_Viability_DMEM_12hr: (Pilot) CCTE's 12-hour Cell Viability Assessment for the High-Throughput Transcriptomics (HTTr) Platform, in MCF-7 cells cultured in DMEM + 10% fetal bovine serum, Harrill Lab (AID 2283974)
Outline: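 Propidium iodide dye exclusion imaged by high-content microscopy after 12 h chemical exposure (eight concentrations) of MCF-7 cells grown in DMEM plus 10% FBS; values fitted in both directions relative to DMSO.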

[2] = CCTE_Harrill_HTTr_Viability_DMEM_24hr: (Pilot) CCTE's 24-hour Cell Viability Assessment for the High-Throughput Transcriptomics (HTTr) Platform, in MCF-7 cells cultured in DMEM + 10% fetal bovine serum, Harrill Lab (AID 2283975)
Outline: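 Pilot study: propidium iodide dye exclusion, imaged by high content microscopy, after 24 h compound exposure (eight concentrations) in MCF-7 cultured in DMEM + 10% fetal bovine serum; DMSO served as negative control and baseline.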

[3] = CCTE_Harrill_HTTr_Viability_PRF_DMEM_6hr: (Pilot) CCTE's 6-hour Cell Viability Assessment for the High-Throughput Transcriptomics (HTTr) Platform, in MCF-7 cells cultured phenol red-free DMEM + 10% charcoal-stripped fetal bovine serum, Harrill Lab (AID 2283976)
Outline: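 Membrane integrity by high-content imaging of propidium iodide uptake, six hours after dosing with eight concentrations. Cells: MCF-7 grown in phenol red-free DMEM plus 10% charcoal-stripped serum; DMSO serves as baseline for bidirectional fits.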

[4] = CCTE_Harrill_HTTr_Viability_PRF_DMEM_12hr: (Pilot) CCTE's 12-hour Cell Viability Assessment for the High-Throughput Transcriptomics (HTTr) Platform, in MCF-7 cells cultured in phenol red-free DMEM + 10% charcoal-stripped fetal bovine serum, Harrill Lab (AID 2283977)
Outline: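 Membrane integrity was scored via propidium iodide dye exclusion imaging, fitted in both directions relative to DMSO. Compounds ran as eight-point dilutions for 12 hours on MCF-7 grown in phenol red-free DMEM plus 10% charcoal-stripped serum.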

[5] = CCTE_Harrill_HTTr_Viability_PRF_DMEM_24hr: (Pilot) CCTE's 24-hour Cell Viability Assessment for the High-Throughput Transcriptomics (HTTr) Platform, in MCF-7 cells cultured in phenol red-free DMEM + 10% charcoal-stripped fetal bovine serum, Harrill Lab (AID 2283980)
Outline: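 Propidium iodide exclusion imaged at 24 h after dosing scores viability; cells were MCF-7 grown in phenol red-free DMEM plus 10% charcoal-stripped serum, tested in eight concentrations, fitted in both directions against DMSO.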

[6] = CCTE_Harrill_HTTr_Apoptosis_DMEM_6hr: (Pilot) CCTE's 6-hour Apoptosis Assessment for the High-Throughput Transcriptomics (HTTr) Platform, in MCF-7 cells cultured in DMEM + 10% fetal bovine serum, Harrill Lab (AID 2283981)
Description: (§1) This is a cell-based assay that evaluates apoptosis using high content imaging to evaluate activation of caspase-3/7 using the CellEvent Caspase 3/7 Green detection reagent in 384-well format.One of seven assay components measured from the CCTE_Harrill_HTTr_Apoptosis assay. This was part of a pilot experiment. This is a cell-based assay that evaluates apoptosis in MCF-7 cells cultured in DMEM + 10% fetal bovine serum. High content imaging is used to evaluate activation of caspase-3/7 using the CellEvent Caspase 3/7 Green detection reagent. Measurements are taken at 6 hours after chemical dosing in 384-well format.The assay component endpoint CCTE_Harrill_HTTr_Apoptosis_DMEM_6hr was analyzed with bidirectional fitting relation to DMSO as the negative control and baseline of activity. Using a type of viability reporter, gain-of-signal activity can be used to evaluate activation of caspase-3/7 using the CellEvent Caspase 3/7 Green detection reagent to understand changes in apoptosis. To generalize the intended target to other relatable targets, this assay endpoint is annotated to cell cycle, where the subfamily is apoptosis.
Chemicals were tested in MCF7 cells in an eight point dilution series with a six hour exposure duration.

[7] = CCTE_Harrill_HTTr_Apoptosis_DMEM_12hr: (Pilot) CCTE's 12-hour Apoptosis Assessment for the High-Throughput Transcriptomics (HTTr) Platform, in MCF-7 cells cultured in DMEM + 10% fetal bovine serum, Harrill Lab (AID 2283982)
Description: as §1, with “12” for “6”, “CCTE_Harrill_HTTr_Apoptosis_DMEM_12hr” for “CCTE_Harrill_HTTr_Apoptosis_DMEM_6hr”
Chemicals were tested in MCF7 cells in an eight point dilution series with a twelve hour exposure duration.

[8] = CCTE_Harrill_HTTr_Apoptosis_DMEM_24hr: (Pilot) CCTE's 24-hour Apoptosis Assessment for the High-Throughput Transcriptomics (HTTr) Platform, in MCF-7 cells cultured in DMEM + 10% fetal bovine serum, Harrill Lab (AID 2283983)
Outline: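 Caspase-3/7 activity read by high-content imaging (CellEvent Green reagent) 24 h after dosing. MCF-7 cells grown in DMEM with 10% FBS received an eight-point concentration series; fits were bidirectional versus DMSO.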

[9] = CCTE_Harrill_HTTr_Apoptosis_PRF_DMEM_6hr: (Pilot) CCTE's 6-hour Apoptosis Assessment for the High-Throughput Transcriptomics (HTTr) Platform, in MCF-7 cells cultured phenol red-free DMEM + 10% charcoal-stripped fetal bovine serum, Harrill Lab (AID 2283984)
Outline: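 Caspase-3/7 activity (CellEvent Green) read by high-content imaging 6 h after dosing, eight concentrations. Cells: MCF-7, phenol red-free DMEM with 10% charcoal-stripped serum. Curves fit both directions against DMSO.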

[10] = TOX21_TR_RXR_BLA_Antagonist_Followup_viability: Viability Assessment in the Tox21 Thyroid Hormone Receptor beta Retinoid X Receptor alpha (RXRa) Antagonism Beta-lactamase (BLA) Follow-Up Assay (AID 2283979; active = hit-call score of the fitted dose curve at least 0.9, where 1 is the maximum)
Outline: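 RXRa-bla HEK293T cells (2,500/well, phenol red-free DMEM, 2% charcoal-stripped FBS) were attached 5 h, then exposed to compounds at 11 concentrations in triplicate for 16 h at 37C. Viability measured by CellTiter-Glo ATP luminescence, bidirectional fitting versus DMSO.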

Measured: outcome

CS(=O)(=O)NC(=O)c1cc(Oc2ccc(C(F)(F)F)cc2Cl)ccc1[N+](=O)[O-]
inactive: [1] | [2] | [3] | [4] | [5] | [6] | [7] | [8] | [9]

COC(=O)Nc1nc2ccccc2[nH]1
inactive: [10]

CN(C)c1ccc(C(=O)c2ccc(N(C)C)cc2)cc1
inactive: [10]
